# Measured values reported in PubChem BioAssay (NCATS).
# Results filed as inconclusive are left out. A call without a number means that no potency is given here. Unmarked numbers belong to inactive results. Active and inactive are the calls of the source. Unless noted, calls come from the whole dose curve; as a rule, active = well fitted curve in the direction sought with a large enough effect; inconclusive = small, poorly fitted or top-dose-only effect, or another doubt; inactive = no such curve, though single readings can be large; an effect the other way counts as inactive or inconclusive.
# Legend:
# [1] = qHTS to identify inhibitors of the type 1 interferon - major histocompatibility complex class I in skeletal muscle: primary screen against the NCATS Pharmaceutical Collection (AID 1347407);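 note: luminescence of HiBiT knocked into endogenous HLA-B as interferon-induced MHC class I level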
# How it was run: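 Immortalized human myoblasts (C25cl48) with HiBiT knocked into endogenous HLA-B*08:01 were stimulated with 4.0 ng/ml IFN-beta and treated with compounds ([…] top 46 uM) for 24 hrs at 37 C. HiBiT lytic luminescence read.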
# [2] = biological target: Protein phosphatase 1D (Homo sapiens) (UniProt O15297); assay: RapidFire Mass Spectrometry qHTS Assay for Modulators of WT P53-Induced Phosphatase 1 (WIP1) (AID 1347424);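 note: amount of dephosphorylated VEPPL-S-QETFS peptide product formed by WIP1; series mostly up to about 63 µM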
# How it was run: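 Mass-spectrometric measurement of dephosphorylated peptide after a 5 min room-temperature reaction of 10 nM WIP1 with 2 uM phosphopeptide, following 1 h compound preincubation in 30 mM MgCl2 buffer.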
# [3] = biological target: Protein phosphatase 1D (Homo sapiens) (UniProt O15297); assay: Rhodamine-PBP qHTS Assay for Modulators of WT P53-Induced Phosphatase 1 (WIP1) (AID 1347425)
# How it was run: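 Steps: enzyme with Rh-PBP sensor and compounds, room-temperature incubation of 1 hr, baseline read, addition of VEPPL-pS-QETFS (10 uM final), kinetic fluorescence reads at 525/598 nm. Activity equals final minus baseline signal.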
# [4] = Primary qHTS for inhibitors of La Crosse Virus (LACV) - induced cell death in SH-SY5Y cells (AID 1508616);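 note: top concentration of the series differs between compounds; higher means more rescue of cells from virus-induced death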
# How it was run: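 Screening measures cell viability in LACV-infected SH-SY5Y cultures. Compound was added before virus (0.01 MOI), and ATP was detected by luminescence 6 days later.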
# [5] = biological target: Calcium and integrin-binding protein 1 (Homo sapiens) (UniProt Q99828); assay: Primary qHTS for Identification of Calcium Integrin Binding Protein 1 (CIB1) Competitor (AID 1508620);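 note: GST tagged CIB1 binding a fluorescein labelled alphaIIb integrin peptide tracer; top concentration of the series differs between compounds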
# How it was run: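 Fluorescence polarization competition: CIB1-GST (1 uM final) preincubated with compound 15 min at room temperature, then FITC-labeled alphaIIb peptide (100 nM final) added for another 15 min. Polarization read at Ex 480/Em 540.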
# [6] = A High-Content qHTS Against Drug Library for the Identification of Small Molecules that Inhibit DYT1 Early Onset Primary Dystonia-Associated Cell Pathology (AID 1645839; calls by dose curve; note: series mostly up to about 46 µM)
# How it was run: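 Induced EGFP-delE TorsinA cells are imaged after 48 h of compound treatment. Punctate fusion-protein distribution gives the %pathology value, while nuclei counts flag toxicity. Wild-type EGFP-hTOR1A cells define the normal pattern.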
# [7] = biological target: Cytochrome P450 2D6 (Homo sapiens) (UniProt P10635); assay: Cytochrome P450 family 2 subfamily D member 6 (CYP2D6) small molecule antagonists: luciferase biochemical (cell-free) qHTS assay (AID 1645840; active = well fitted curve in the direction sought with a large enough effect in the repeat runs; an effect the other way counts as inactive or inconclusive; note: nearly all actives have a fitted effect of over 55% in size; note: potency is the fitted concentration of half-maximal effect)
# How it was run: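 P450-Glo CYP2D6 system: proluciferin substrate converted by enzyme to luciferin, read by luminescence proportional to activity. Enzyme-substrate mix with compound 10 min at room temperature, then NADPH regeneration 1 h before detection reagent.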
# [8] = Primary qHTS for inhibitors of nuclear receptor binding SET domain protein 2 (NSD2) in an isogenic RCH-ACV NSD2 p.E1099K mutant (9B) (AID 1645876); note: nearly all actives have a fitted effect of over 70% in size; note: potency is the fitted concentration of half-maximal effect
# [9] = Primary qHTS for inhibitors of nuclear receptor binding SET domain protein 2 (NSD2) in an RCH-ACV wild type WT cells (2C) (AID 1645877); note: nearly all actives have a fitted effect of over 70% in size; note: potency is the fitted concentration of half-maximal effect
# [10] = biological target: Cytochrome P450 2C9 (Homo sapiens) (UniProt P11712); assay: Cytochrome P450 family 2 subfamily C member 9 (CYP2C9) small molecule antagonists: luciferase biochemical (cell-free) qHTS assay (AID 1645842; active = well fitted curve in the direction sought with a large enough effect in the repeat runs; an effect the other way counts as inactive or inconclusive; note: nearly all actives have a fitted effect of over 55% in size; note: potency is the fitted concentration of half-maximal effect)
# How it was run: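 P450-Glo CYP2C9 system: proluciferin substrate with enzyme in mix containing 0.4% BSA, 10 min at room temperature, then NADPH regeneration solution added and incubated 1 h at 37C. Detection reagent stopped reaction; luminescence read after 20 min as RLU.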
# [11] = Primary qHTS for small molecule stabilizers of the endoplasmic reticulum resident proteome: Secreted ER Calcium Modulated Protein (SERCaMP) assay (AID 1508630)
# How it was run: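 The SH-SY5Y reporter protocol was run at 3 concentrations up to 38.3 uM (primary) or 11 concentrations (follow-up): 16 h compound, 100 nM thapsigargin for 4 h, then extracellular luciferase luminescence.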
# [12] = biological target: Calcium and integrin-binding protein 1 (Homo sapiens) (UniProt Q99828); assay: Confirmatory qHTS for Identification of Calcium Integrin Binding Protein 1 (CIB1) Competitor (AID 1508617); note: nearly all actives have a fitted effect of over 65% in size
# How it was run: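 Binding competition between test compounds and fluorescent alphaIIb peptide for 1 uM CIB1-GST is monitored by FP at 480/540 nm. Final compound range is up to 114 uM; unlabeled peptide serves as reference competitor.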
# [13] = biological target: Cytochrome P450 3A4 (Homo sapiens) (UniProt P08684); assay: Cytochrome P450 family 3 subfamily A member 4 (CYP3A4) small molecule antagonists: luciferase qHTS assay (AID 1645841; active = well fitted curve in the direction sought with a large enough effect in the repeat runs; an effect the other way counts as inactive or inconclusive; note: nearly all actives have a fitted effect of over 45% in size)
# How it was run: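 P450-Glo CYP3A4 enzyme with proluciferin substrate was preincubated with DMSO-dissolved compounds for 10 min at room temperature. NADPH regeneration solution started a 1 h reaction. Detection reagent stopped it, and luminescence was read after 20 min.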
# Cytochrome P450 2C9 (Homo sapiens), sequence (P11712 whole entry, looked up): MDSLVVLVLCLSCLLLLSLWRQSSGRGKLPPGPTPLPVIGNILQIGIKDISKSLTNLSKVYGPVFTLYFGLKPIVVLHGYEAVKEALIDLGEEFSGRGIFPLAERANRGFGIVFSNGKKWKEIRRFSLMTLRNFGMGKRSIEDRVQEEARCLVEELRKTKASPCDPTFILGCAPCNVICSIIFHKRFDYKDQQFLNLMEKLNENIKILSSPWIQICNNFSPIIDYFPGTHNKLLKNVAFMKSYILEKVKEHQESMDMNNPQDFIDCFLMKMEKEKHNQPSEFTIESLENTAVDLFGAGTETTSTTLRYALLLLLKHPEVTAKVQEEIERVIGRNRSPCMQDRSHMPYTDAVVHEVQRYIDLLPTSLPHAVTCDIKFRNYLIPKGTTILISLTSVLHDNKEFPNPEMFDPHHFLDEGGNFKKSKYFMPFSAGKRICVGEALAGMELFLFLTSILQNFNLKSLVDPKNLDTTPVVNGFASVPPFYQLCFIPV
# Protein phosphatase 1D (Homo sapiens), sequence (O15297 whole entry, looked up): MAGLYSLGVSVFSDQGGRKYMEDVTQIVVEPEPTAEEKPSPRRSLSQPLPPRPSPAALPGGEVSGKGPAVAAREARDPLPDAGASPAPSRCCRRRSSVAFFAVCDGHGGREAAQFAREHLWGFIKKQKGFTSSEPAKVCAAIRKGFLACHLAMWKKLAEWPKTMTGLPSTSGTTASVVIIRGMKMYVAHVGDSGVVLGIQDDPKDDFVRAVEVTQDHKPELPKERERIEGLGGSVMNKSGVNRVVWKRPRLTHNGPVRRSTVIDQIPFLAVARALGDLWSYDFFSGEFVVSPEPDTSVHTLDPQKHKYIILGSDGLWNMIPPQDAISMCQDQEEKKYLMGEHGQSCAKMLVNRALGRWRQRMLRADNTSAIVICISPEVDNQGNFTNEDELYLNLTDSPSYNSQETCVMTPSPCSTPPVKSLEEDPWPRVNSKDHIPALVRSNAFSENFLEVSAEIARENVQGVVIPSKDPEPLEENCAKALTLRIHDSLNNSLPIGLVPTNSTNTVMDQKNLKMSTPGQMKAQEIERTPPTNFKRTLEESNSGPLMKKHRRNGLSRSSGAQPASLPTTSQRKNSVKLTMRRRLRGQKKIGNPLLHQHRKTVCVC
# Cytochrome P450 2D6 (Homo sapiens), sequence (P10635 whole entry, looked up): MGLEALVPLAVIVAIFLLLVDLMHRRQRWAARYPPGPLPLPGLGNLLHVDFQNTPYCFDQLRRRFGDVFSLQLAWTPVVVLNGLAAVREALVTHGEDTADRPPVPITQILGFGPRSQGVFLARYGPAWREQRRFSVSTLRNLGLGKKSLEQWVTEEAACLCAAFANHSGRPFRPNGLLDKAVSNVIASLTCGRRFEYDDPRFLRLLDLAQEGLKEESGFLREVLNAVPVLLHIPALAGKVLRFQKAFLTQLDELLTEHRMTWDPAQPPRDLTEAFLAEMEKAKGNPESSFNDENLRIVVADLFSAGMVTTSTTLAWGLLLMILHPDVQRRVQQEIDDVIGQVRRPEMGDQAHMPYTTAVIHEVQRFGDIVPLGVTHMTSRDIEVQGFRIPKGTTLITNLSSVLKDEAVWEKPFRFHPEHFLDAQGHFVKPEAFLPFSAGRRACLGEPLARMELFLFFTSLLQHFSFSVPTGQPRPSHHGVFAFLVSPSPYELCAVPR
# Calcium and integrin-binding protein 1 (Homo sapiens), sequence (Q99828 whole entry, looked up): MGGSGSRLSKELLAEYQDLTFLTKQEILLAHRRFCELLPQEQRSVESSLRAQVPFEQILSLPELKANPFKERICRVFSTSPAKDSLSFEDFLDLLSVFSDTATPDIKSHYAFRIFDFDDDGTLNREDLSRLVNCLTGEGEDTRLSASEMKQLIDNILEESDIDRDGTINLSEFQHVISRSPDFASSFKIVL
# Cytochrome P450 3A4 (Homo sapiens), sequence (P08684 whole entry, looked up): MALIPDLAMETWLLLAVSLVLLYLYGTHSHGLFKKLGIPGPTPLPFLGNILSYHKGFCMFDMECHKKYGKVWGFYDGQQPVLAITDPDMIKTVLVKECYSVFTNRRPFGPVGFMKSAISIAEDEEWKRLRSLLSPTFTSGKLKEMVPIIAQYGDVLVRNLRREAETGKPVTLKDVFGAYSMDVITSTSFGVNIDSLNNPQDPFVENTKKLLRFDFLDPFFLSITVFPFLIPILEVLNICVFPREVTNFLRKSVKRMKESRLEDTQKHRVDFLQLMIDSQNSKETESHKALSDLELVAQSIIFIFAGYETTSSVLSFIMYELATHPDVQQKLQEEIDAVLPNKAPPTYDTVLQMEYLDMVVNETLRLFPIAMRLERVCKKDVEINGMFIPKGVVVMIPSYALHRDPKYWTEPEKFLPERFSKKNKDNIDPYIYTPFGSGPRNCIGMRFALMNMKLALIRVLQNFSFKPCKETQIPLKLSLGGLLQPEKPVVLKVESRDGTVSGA
SMILES,outcome [1],outcome [2],outcome [3],outcome [4],outcome [5],Potency [6],Potency [7],Potency [8],Potency [9],Potency [10],outcome [11],outcome [12],outcome [13]
Cc1cc(-n2nc3ccc(Cl)cc3n2)c(O)c(C(C)(C)C)c1,inactive,inactive,inactive,inactive,inactive,inactive,inactive,inactive,,,,,
CC(=O)N(CC(O)CO)c1c(I)c(C(=O)NCC(O)CO)c(I)c(C(=O)NCC(O)CO)c1I (centres undefined),inactive,inactive,inactive,inactive,inactive,inactive,inactive,inactive,inactive,,,,
CCOc1cc(NC(C)=O)ccc1C(=O)OC,inactive,inactive,inactive,inactive,inactive,inactive,inactive,inactive,inactive,,,,
O=C(O)COC(=O)Cc1ccccc1Nc1c(Cl)cccc1Cl,inactive,inactive,inactive,inactive,inactive,inactive,inactive,inactive,inactive,17.4 µM (active),,,
CC(CN(C)C)C(C)(O)Cc1ccc(Cl)cc1 (centres undefined),inactive,inactive,inactive,inactive,inactive,inactive,12.3 µM (active),inactive,,inactive,,,
CCCCCCCCCCCCCCCCCCO,inactive,inactive,inactive,inactive,inactive,inactive,inactive,inactive,inactive,inactive,,,
CC(=O)Oc1cccc(O)c1,inactive,inactive,inactive,inactive,inactive,inactive,inactive,inactive,inactive,,,,
OCC(O)CS (centres undefined),inactive,inactive,inactive,inactive,inactive,inactive,inactive,inactive,inactive,,,,
CC[N+](C)(CC)CCOC(=O)C1c2ccccc2Oc2ccccc21,inactive,inactive,inactive,inactive,inactive,inactive,4.36 µM (active),inactive,inactive,inactive,,,
C[n+]1ccccc1/C=N/O,inactive,inactive,inactive,inactive,inactive,inactive,inactive,inactive,inactive,inactive,,,
O=C(OOC(=O)c1ccccc1)c1ccccc1,inactive,inactive,inactive,inactive,inactive,inactive,inactive,inactive,inactive,inactive,,,
CC1(C)S[C@@H]2[C@H](NC(=O)C(C(=O)O)c3ccccc3)C(=O)N2[C@H]1C(=O)O (some centres undefined),inactive,inactive,inactive,inactive,inactive,inactive,inactive,inactive,,inactive,,,
O=C1C(c2[nH]c3ccccc3c2O)=Nc2ccccc21,inactive,inactive,inactive,inactive,inactive,inactive,inactive,inactive,inactive,inactive,,,
Cc1ncc(CO)c(CN)c1O,inactive,inactive,inactive,inactive,inactive,inactive,inactive,inactive,inactive,,,,
CN1CCN(C(=O)C2CCCCC2)CC1,inactive,inactive,inactive,inactive,inactive,inactive,inactive,inactive,inactive,inactive,,,
NC(=O)NC1NC(=O)NC1=O (centres undefined),inactive,inactive,inactive,inactive,inactive,inactive,inactive,inactive,inactive,inactive,,,
O=C(O)C(S)C(S)C(=O)O (centres undefined),inactive,inactive,inactive,inactive,inactive,inactive,inactive,inactive,inactive,inactive,,,
COc1nccnc1NS(=O)(=O)c1ccc(N)cc1,inactive,inactive,inactive,inactive,inactive,inactive,inactive,inactive,inactive,,,,
CC(=O)N[C@H]1[C@H]([C@H](O)[C@H](O)CO)OC(C(=O)O)=C[C@@H]1N=C(N)N,inactive,inactive,inactive,inactive,inactive,inactive,inactive,inactive,inactive,inactive,,,
CC1(C)S[C@@H]2[C@H](N=CN3CCCCCC3)C(=O)N2[C@H]1C(=O)O,inactive,inactive,inactive,inactive,inactive,inactive,inactive,inactive,inactive,,,,
C[C@]1(Cn2ccnn2)[C@H](C(=O)O)N2C(=O)C[C@H]2S1(=O)=O,inactive,inactive,inactive,inactive,inactive,inactive,inactive,inactive,inactive,inactive,,,
CCc1nnc(NS(=O)(=O)c2ccc(N)cc2)s1,inactive,inactive,inactive,inactive,inactive,inactive,inactive,inactive,inactive,,,,
CCCCCC(C)N (centres undefined),inactive,inactive,inactive,inactive,inactive,inactive,inactive,inactive,inactive,inactive,,,
COc1cc(C(=O)NCCCCCC(=O)O)cc(OC)c1OC,inactive,inactive,inactive,inactive,inactive,inactive,inactive,inactive,inactive,,,,
COC(=O)N/N=C/c1c[n+]([O-])c2ccccc2[n+]1[O-],inactive,inactive,inactive,inactive,inactive,inactive,inactive,23.7 µM (active),7.5 µM (active),inactive,,,

SMILES,outcome [1],outcome [2],outcome [3],outcome [4],outcome [5],Potency [6],Potency [7],Potency [8],Potency [9],Potency [10],outcome [11],outcome [12],outcome [13]
CC(=O)Nc1ccc(C(=O)O)cc1,inactive,inactive,inactive,inactive,inactive,inactive,inactive,inactive,inactive,inactive,,,
Cc1ccc(C(C)C)c(O)c1,inactive,inactive,inactive,inactive,inactive,inactive,inactive,inactive,inactive,inactive,,,
O=C(/C=C/c1ccccc1)OCc1ccccc1,inactive,inactive,inactive,inactive,inactive,inactive,inactive,inactive,,,,,
CN1CC(=O)NC1=N,inactive,inactive,inactive,inactive,inactive,inactive,inactive,inactive,,,,,
CC(=O)Oc1cccc(C)c1,inactive,inactive,inactive,inactive,inactive,inactive,inactive,inactive,inactive,,,,
COC(=O)c1cccnc1,inactive,inactive,inactive,inactive,inactive,inactive,inactive,inactive,,,,,
CCCCCCCCCCC(CO)CCCCCCCC (centres undefined),inactive,inactive,inactive,inactive,inactive,inactive,inactive,inactive,inactive,inactive,,,
CN[C@@H]1[C@@H](O)[C@@H](O[C@@H]2[C@H](O)[C@H](O[C@H]3OC(CN)=CC[C@H]3N)[C@@H](N)C[C@H]2N)OCC1(C)O (some centres undefined),inactive,inactive,inactive,inactive,inactive,inactive,,inactive,inactive,,,,
CCCOC(=O)c1ccc(N)cc1,inactive,inactive,inactive,,inactive,inactive,inactive,,,,inactive,,
O=C1c2cccc(O)c2C(=O)c2c(O)cccc21,inactive,inactive,inactive,inactive,,inactive,inactive,inactive,,,inactive,,
CN1C[C@@H]2C[C@H]1CN2c1cc2c(cc1F)c(=O)c(C(=O)O)cn2C1CC1,inactive,inactive,inactive,inactive,,inactive,inactive,inactive,,inactive,inactive,,
C=CCNC(N)=S,inactive,inactive,inactive,inactive,,inactive,inactive,inactive,inactive,inactive,,,
CC(O)CCCCn1c(=O)c2c(ncn2C)n(C)c1=O (centres undefined),inactive,inactive,inactive,inactive,inactive,inactive,,inactive,,inactive,,,
CCOC(N)=O,inactive,inactive,inactive,inactive,inactive,inactive,inactive,inactive,inactive,,,,
COc1ccccc1OCC(O)CO (centres undefined),inactive,inactive,inactive,inactive,inactive,inactive,,inactive,inactive,,,,
CCOC(=O)OC(C)OC(=O)[C@@H]1N2C(=O)[C@@H](NC(=O)[C@H](N)c3ccccc3)[C@H]2SC1(C)C (some centres undefined),inactive,inactive,inactive,inactive,inactive,inactive,,inactive,,inactive,,,
OC[C@@H](O)[C@@H](O)[C@H](O)[C@H](O)CO,inactive,inactive,inactive,,inactive,inactive,inactive,,,inactive,inactive,,
C=CCOc1ccccc1OCC(O)CNC(C)C (centres undefined),inactive,inactive,inactive,inactive,,inactive,13.8 µM (active),,,inactive,inactive,,
CCC(C)(CN(C)C)OC(=O)c1ccccc1 (centres undefined),inactive,inactive,inactive,inactive,inactive,inactive,,inactive,,,,,
COc1ccc(NS(=O)(=O)c2ccc(N)cc2)nn1,inactive,inactive,inactive,inactive,,inactive,,,,,,,
NS(=O)(=O)c1cc(C2(O)NC(=O)c3ccccc32)ccc1Cl (centres undefined),inactive,inactive,inactive,inactive,inactive,inactive,,inactive,,inactive,,,
CC(=O)Nc1cccc(O)c1,inactive,inactive,inactive,,inactive,inactive,inactive,inactive,,inactive,inactive,,
O=C1CC[C@@H](C(=O)O)N1,inactive,inactive,inactive,inactive,,inactive,inactive,inactive,inactive,inactive,inactive,,
O=C(O)Cc1ccc(CCNS(=O)(=O)c2ccc(Cl)cc2)cc1,inactive,inactive,inactive,,,inactive,inactive,,,,inactive,inactive,
NCc1ccc(S(N)(=O)=O)cc1,inactive,inactive,inactive,inactive,,inactive,inactive,,,,inactive,,inactive
